Laboratory results published in PubChem BioAssay AID1220 (Sanford-Burnham Center for Chemical Genomics, 2008).
The campaign covered roughly 190,000 compounds. About 1,300 (0.68%) were called active. Many of the other results were omitted from the sample, so actives are more common in it than they were. Values without a mark were called inactive. Rule as the data show it: active = inhibition above about 50%; inactive = the rest.

Molecular target: Mannose-6-phosphate isomerase (Homo sapiens) (UniProt P34949)
Sequence (P34949 whole entry, looked up): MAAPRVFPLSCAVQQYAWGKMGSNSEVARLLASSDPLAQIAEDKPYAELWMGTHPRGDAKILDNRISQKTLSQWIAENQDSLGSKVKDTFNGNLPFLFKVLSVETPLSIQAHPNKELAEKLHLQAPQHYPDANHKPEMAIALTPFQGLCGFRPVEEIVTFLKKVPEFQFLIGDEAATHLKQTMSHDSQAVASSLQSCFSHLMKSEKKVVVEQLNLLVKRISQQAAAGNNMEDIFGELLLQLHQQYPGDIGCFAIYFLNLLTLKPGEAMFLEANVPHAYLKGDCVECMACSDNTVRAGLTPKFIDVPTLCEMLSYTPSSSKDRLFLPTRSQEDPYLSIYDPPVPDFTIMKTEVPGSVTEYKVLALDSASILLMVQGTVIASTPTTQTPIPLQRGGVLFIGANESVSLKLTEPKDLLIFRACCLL
Experiment: MPI inhibition at elevated mannose 6-phosphate – biochemical, fluorescence intensity, high mannose 6-phosphate, primary screen (AID 1220)
Details: recombinant PMI enzyme, coupled fluorescence intensity; at 20 µM; active compounds read high

Structure (SMILES)	inhibition
CC/C(=N\Nc1ccccc1[N+](=O)[O-])c1ccc(O)cc1	-0.4%
Cc1[nH][nH]c(=O)c1C(c1cc([N+](=O)[O-])ccc1O)c1c(C)[nH][nH]c1=O	31.8%
CCOc1ccc(-c2nc(C#N)c(NCC(C)C)o2)cc1	-0.5%
O=C1c2ccccc2-c2onc3ccc(N4CCCC4)c1c23	62.6% (active)
COc1cc(C2/C(=C(\O)c3ccc4c(c3)CC(C)O4)C(=O)C(=O)N2CCCn2ccnc2)ccc1O (configuration not stated)	54.7% (active)
COc1ccccc1-n1c(CNC(=O)c2cccc([N+](=O)[O-])c2C)n[nH]c1=S	-7.8%
Oc1ccc2ccccc2c1CN1CCCC1	67.8% (active)
CC(CCc1ccccc1)NC(=O)C(=O)N1CCOCC1 (configuration not stated)	0.1%
Cc1cc(N2CCCC2)nc2ccc(NC(=S)NCCCOC(C)C)cc12	-3.8%
CCCCCCNC(=O)Nc1ccccc1	0.8%
CCC(C)C(=O)Nc1ccc(OC)cc1OC (configuration not stated)	5.6%
C(=N\Nc1nc(N2CCCCCC2)nc(N2CCCCCC2)n1)/c1ccccc1	23.1%
CC(C)CN(Cc1c(O)ccc2ccccc12)CC(C)C	68.8% (active)
COc1ccc(-c2csc(/C(C#N)=C\c3ccc(OC)c([N+](=O)[O-])c3)n2)cc1	3.4%
COC(=O)CNC(=O)c1cccc(Cl)c1	-5%
COc1ccc(/C=N/NC(=O)c2nn(-c3ccc(Cl)cc3)c(=O)c3c(N)scc23)cc1	41.9%
S=C(Nc1ccccc1Cl)N1CCCC1	13.6%
COC(=O)Cc1sc(-c2ccccn2)nc1-c1ccccc1	21.2%
COn1c(C)c(C(C)=O)c2c3no[n+]([O-])c3ccc21	8.2%
C/C(=N\NS(=O)(=O)c1ccc(C)c([N+](=O)[O-])c1)c1ccc2c(c1)OCO2	-16.6%
Cn1cc(S(=O)(=O)CC(=O)N2CCCc3ccccc32)c2ccccc21	6.6%
O=C(NCc1ccccc1)C1=C[C@@H](c2csc3ccccc23)C[C@@H](OCc2ccc(CO)cc2)O1	44.5%
CC1CCN(C(=S)Nc2ccc(F)cc2)CC1	-10.5%
Cc1c(Cl)c([N+](=O)[O-])nn1CC(=O)Nc1ccc2c(c1)OCO2	-4.5%
CC1=C(n2nnc([N+](=O)[O-])n2)C(c2cccnc2)C(C#N)=C(N)O1 (configuration not stated)	59.9% (active)
Cc1cccc[n+]1C1C(c2ccc([N+](=O)[O-])cc2)C(C#N)=C(C(=C=[N-])C#N)NC1(O)C1CC1 (configuration not stated)	15.2%
O=C(O)c1cc(Cl)c(Cl)cc1C(=O)Nc1cccc2ncccc12	54.8% (active)
